This is part of a sample that, as a whole, favours compounds with a hit. Of some 83,000 tested, about 20% had one in any assay.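 96-well plates, one dose, 48 hours. Percent growth reported; active if below 10.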 Values without a mark were called inactive. Activity calls are given as the source filed them.

The assay concerns MDA-MB-468 breast. Nature of the assay: NCI-60 one-dose screen, 48 h (100 = growth as untreated, 0 = no growth, -100 = all killed). The conditions noted are these: 10 µM unless noted.
`Cc1nc2sc(C(=O)Nc3cccc(Cl)c3C)c(N)c2cc1C(=O)c1ccccc1`: the growth is -4.28% (active).
Take `NC(=O)c1ncn([C@@H]2O[C@H](CO)[C@@H](O)[C@H]2O)n1`: the growth is 83.7%.
For `Cn1cc(-c2nc(-c3cn(C)c4ncccc34)cs2)c2ccccc21` the value was -21.1% (active).
With `O=C1C=CC(=O)N1c1cccc(N2C(=O)C=CC2=O)c1`, the growth was 51.5%.
Consider `COc1ccc(N)cc1C(=O)Nc1cccc(-c2cc(=O)c3c(OC)c(OC)c(OC)cc3o2)c1`, for which the growth is 55.9%.
As for `c1ccc(-c2nc3sc(C(c4ccccc4)c4ccccc4)nn3c2-c2ccccc2)cc1`, the growth is 96.1%.
Turning to `O=C(N/N=C/c1ccc([N+](=O)[O-])o1)c1[nH]c2ccc(Br)cc2c1-c1ccccc1`, the growth is 24.8%.
For `COC(=O)/C=C/c1cc(OC(C)=O)c2c(c1)[C@@H](C(=O)OC)[C@H](c1ccc(OC(C)=O)c(OC(C)=O)c1)O2`, the growth is -1.27% (active).
For `O=C(c1ccccc1)C(Nc1ccccc1)c1ccccc1` (stereo not given), the growth was 88.7%.
On to `CC(C)/C=N/NC(N)=S`, for which the growth was 19.3%.
Under `COc1cc(N=Nc2cc(Cc3ccc(N(C)C)cc3)c(N)cc2N(C)C)c2ncccc2c1` stands -54.8% (active); under `CC(=O)O[C@H]1Cc2c([nH]c3ccccc23)[C@@H](c2ccc(Cl)cc2)N1C(=O)CCNC(C)(C)C`, 8.31% (active); under `COc1ccc(C(=O)/C=C/c2ccc(OCc3ccc(C)cc3)c(OC)c2)cc1OC`, 49.9%.
Regarding `OC(c1ccccc1)c1nnc(SCc2ccccc2)n1Cc1ccccc1` (stereo not given), the growth is 88.5%.
For the compound `Cl.[Pt].[c-]1ccccc1-c1ccccn1.c1ccc(P(c2ccccc2)C([PH+](c2ccccc2)c2ccccc2)[PH+](c2ccccc2)c2ccccc2)cc1`, the growth is -6.8% (active).
As to `CCc1cccc(Sc2cc(C(=O)N3Cc4ccc(OCCN(C)C)cc4C3)ccc2O)c1`, the growth is 30.6%.
For the compound `Cn1c(=O)c2nc3c(=O)n(C)c(=O)n(C)c3nc2n(C)c1=O`, the growth was 92.1%.
For `Cc1c2ccccc2nc2c1ccc1cccnc12`, the growth is 89.8%.
Under `O=C(Nc1cc(Cl)cc(Cl)c1)Oc1c(Cl)c(Cl)c(Cl)c(Cl)c1Cl` stands 101%.
As to `CCN(CC)c1ccc(-c2cc(-c3cc(OC)c(OC)c(OC)c3)nc(N3CCC(O)CC3)c2C#N)cc1`, the growth was -48.2% (active).
For the compound `COc1ccc2c(c1)CCc1[nH]nc(-c3cc(OC)c(OC)c(OC)c3)c1-2`, the growth is -4.62% (active).
With `O=S(=O)(NCCCNc1nccc(-c2c(-c3cccc(F)c3)nc3sccn23)n1)c1cccc2ccccc12`, the growth was 59.3%.
Take `Cc1cc2nc3c4cc(C#N)ccc4n(CCN(C)C)c3nc2cc1C`: the growth was -41.7% (active).
With `C[C@@H]1C(=O)N(C[C@H](Cc2ccccc2)NC(=O)OCc2ccccc2)[C@]1(Cc1ccccc1)C(=O)OC(C)(C)C`, the growth was 46.7%.
On to `CC(=O)C1CCC2C3CC(F)C4=CC(=O)CCC4(C)C3C(O)CC12C` (stereo not given), for which the growth was 104%.
As to `CC(C)Cn1cnc2c(=O)[nH]c(N)nc21`, the growth was 91.6%.
Take `CC(=O)c1c(Nc2cccc(F)c2)[nH]c2c(Cl)cc(Cl)c(Cl)c2c1=O`: the growth was -10.2% (active).
On to `O=C(Nc1ccccc1F)Nc1ccccc1Cl`, for which the growth was 76%.
Turning to `O=C(O)c1cn(C2CC2)c2cc(N3CCN(C(=O)C[n+]4ccccc4)CC3)c(F)cc2c1=O`, the growth was 107%.
Under `COc1ccc(C(=O)n2nc(CC(=O)NCc3ccccc3)nc2N)cc1` stands 105%.
Turning to `Cc1cc2nc3[nH]c4ccccc4c3nc2cc1C`, the growth is 97.5%.
Turning to `Cc1ccc(-c2nc3nc(-c4ccc(Br)cc4)nc(N4CCCNCC4)c3o2)cc1`, the growth is -65% (active).
As to `CCCn1c(=S)sc2c1nc(C)n1c(Nc3ccccc3)nnc21`, the growth was 51.5%.
With `CC(=O)c1cc(C(=O)N2c3ccccc3Sc3ccccc32)n2c1ccc1ccccc12`, the growth was 50.6%.
For `Cc1[nH]nc2ncc(C#Cc3cncc(C(=O)Nc4ccc(CN5CCN(C)CC5)c(C(F)(F)F)c4)c3)cc12` the value was 26.1%.
Consider `Cc1ccc2c(c1)C13C(=C2Br)CCCN1C(=O)c1ccccc13` (stereo not given), for which the growth was 69.8%.
`COC(=O)Nc1nc2ccc(C(=O)c3ccc(N(C)C4COC4)cc3)cc2[nH]1`: the growth is -8.89% (active).
With `CCOC(=O)C(=Cc1c(-c2ccccc2)[nH]c2ccccc12)C(=O)OCC`, the growth was 12.8%.
For `Cc1c(-c2csc(-n3nc(C(F)(F)F)cc3C(F)(F)F)n2)no[n+]1[O-]`, the growth was 81.2%.
Take `COc1ccc(Nc2nccc(N3CCN(c4c5ccc(Cl)cc5nc5ccc(OC)cc45)CC3)n2)cc1`: the growth is 31.5%.

Source of the values: PubChem BioAssay (NCI).
